Source: PubChem BioAssay
Calls of active or inactive are those of the source. Unless noted, how the calls were made is not given here.

Tests used:
[1] = A549 cell viability effects, profiling panel, calcein-AM fluorescence, 48 h, basal (AID 1162); settings: higher = more signal; further: test concentration not given here
[2] = adipocyte viability effects, profiling panel, cell-based, 3T3-L1 adipocytes, calcein-AM fluorescence, 48 h, basal (AID 1163); settings: 3T3-L1 adipocytes viability, higher = more signal; further: test concentration not given here
[3] = HepG2 cell viability effects, profiling panel, calcein-AM fluorescence, 48 h, basal (AID 1164); settings: higher = more signal; further: test concentration not given here
[4] = MM1S cell viability effects, profiling panel, calcein-AM fluorescence, 48 h, basal (AID 1165); settings: higher = more signal;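 further: viability of MM1S multiple myeloma cells under basal unstimulated conditions; test concentration not given here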
[5] = basal RPMI8226 viability, no added stimulus, profiling panel, cell-based, calcein-AM fluorescence, 48 h, PK04 Diversity Set (AID 1166); settings: RPMI8226 myeloma viability, higher = more signal;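 further: cells grown under basal conditions without added stimulus; test concentration not given here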
[6] = basal HepG2 mitochondrial membrane potential changes, profiling panel, cell-based, JC-1 fluorescence, 24 h, 100 nL compound (AID 1167); settings: higher = more signal; further: test concentration not given here
[7] = basal 3T3-L1 adipocyte mitochondrial potential changes, profiling panel, cell-based, JC-1 fluorescence, 3T3-L1 adipocytes, 24 h, 100 nL compound (AID 1168); settings: JC-1 mitochondrial fluorescence, higher = more signal, called active from +8 up or from −8 down; further: test concentration not given here
[8] = basal RPMI8226 mitochondrial membrane potential changes, profiling panel, cell-based, JC-1 fluorescence, 24 h, 100 nL compound (AID 1169); settings: RPMI8226 myeloma, JC-1 mitochondrial potential fluorescence, higher = more signal; further: test concentration not given here
[9] = basal MM1S mitochondrial membrane potential changes, profiling panel, cell-based, JC-1 fluorescence, 24 h, 100 nL compound (AID 1170); settings: higher = more signal; further: test concentration not given here
[10] = A549 lung cancer cell viability effects, profiling panel, resazurin fluorescence, 24 h, PK04 Diversity Set (AID 1171); settings: higher = more signal, called active from +8 up or from −8 down; further: test concentration not given here
[11] = HepG2 liver cancer cell viability effects, profiling panel, resazurin fluorescence, 24 h, PK04 Diversity Set (AID 1172); settings: higher = more signal; further: test concentration not given here
[12] = basal S. cerevisiae growth modulation, no modifier, primary screen, OD600, strain BY4716, 24 h, basal condition (AID 1173); settings: OD600, 24 h, higher = more signal, called active from +8 up or from −8 down
[13] = MM1S myeloma cell viability, profiling panel, resazurin fluorescence, basal, 24 h, PK04 Diversity Set (AID 1174); settings: higher = more signal, called active from +8 up or from −8 down;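 further: MM1S multiple myeloma cell line; test concentration not given here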
[14] = molecular target: Dihydroorotate dehydrogenase (quinone), mitochondrial (Plasmodium falciparum (isolate 3D7)) (UniProt Q08210); assay: PfDHODH enzyme inhibitors, primary screen, biochemical, C-terminal His tag, absorbance 600 nm (AID 1175); settings: DCIP absorbance 600 nm, higher = more signal, called active from +8 up or from −8 down;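 further: recombinant parasite enzyme with a five histidine tag at its C terminus; test concentration not given here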
Sequence of Dihydroorotate dehydrogenase (quinone), mitochondrial (Plasmodium falciparum (isolate 3D7)) (Q08210 whole entry, looked up): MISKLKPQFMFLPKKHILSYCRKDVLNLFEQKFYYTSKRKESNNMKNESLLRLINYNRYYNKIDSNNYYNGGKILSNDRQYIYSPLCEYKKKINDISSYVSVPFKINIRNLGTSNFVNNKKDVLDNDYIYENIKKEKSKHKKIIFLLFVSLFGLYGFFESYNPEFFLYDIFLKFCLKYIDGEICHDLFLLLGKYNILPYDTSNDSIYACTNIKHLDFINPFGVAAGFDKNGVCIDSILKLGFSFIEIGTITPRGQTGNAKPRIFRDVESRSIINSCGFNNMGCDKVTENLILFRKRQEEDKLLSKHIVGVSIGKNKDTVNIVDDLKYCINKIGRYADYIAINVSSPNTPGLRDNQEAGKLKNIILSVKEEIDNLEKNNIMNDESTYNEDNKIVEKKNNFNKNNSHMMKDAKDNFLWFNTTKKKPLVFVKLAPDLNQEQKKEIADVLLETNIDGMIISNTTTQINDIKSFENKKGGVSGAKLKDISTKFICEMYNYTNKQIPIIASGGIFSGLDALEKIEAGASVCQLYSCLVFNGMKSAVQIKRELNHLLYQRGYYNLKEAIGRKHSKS

[15] = P. aeruginosa biofilm formation inhibitors, primary screen, strain PAO1, LB-PBS medium, absorbance 600 nm (AID 1176); further: test concentration not given here; settings: P. aeruginosa PAO1 growth/biofilm, A600, 12 h; higher = more signal
[16] = S. cerevisiae RM11-1a growth modifiers, primary screen, strain RM11-1a, OD600, basal, 24 h (AID 1177); settings: OD600, 24 h, higher = more signal, called active from +8 up or from −8 down;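 further: cultures grown under basal conditions with no added stressor; test concentration not given here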
[17] = E. coli acrAB mutant growth effects, primary screen, E. coli filamentation inducers, strain DRC39, OD650, 24 h (AID 1178); settings: higher = more signal, called active from +8 up or from −8 down;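 further: growth measured as culture turbidity by optical density at 650 nm; test concentration not given here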
[18] = E. coli acrAB mutant growth effects, primary screen, E. coli filamentation inducers, strain DRC39, OD650, 48 h (AID 1179);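 further: screen aims at cell division blockers that make cells filament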; settings: E. coli DRC39 delta-acrAB growth, higher = more signal, called active from +8 up or from −8 down
[19] = RPMI8226 myeloma cell viability, profiling panel, resazurin fluorescence, basal, 24 h, PK04 Diversity Set (AID 1180); settings: higher = more signal;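 further: RPMI8826 multiple myeloma cell line at 5000 cells per well; test concentration not given here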
[20] = molecular target: E3 ubiquitin-protein ligase XIAP (Homo sapiens) (UniProt P98170); assay: XIAP binders, primary screen, biophysical, small-molecule microarray, fluorescence 635 nm (AID 1181); settings: small-molecule microarray binding, higher = more signal;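 further: score merges 667 nm emission and signal to noise over triplicate slides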
Sequence of E3 ubiquitin-protein ligase XIAP (Homo sapiens) (P98170 whole entry, looked up): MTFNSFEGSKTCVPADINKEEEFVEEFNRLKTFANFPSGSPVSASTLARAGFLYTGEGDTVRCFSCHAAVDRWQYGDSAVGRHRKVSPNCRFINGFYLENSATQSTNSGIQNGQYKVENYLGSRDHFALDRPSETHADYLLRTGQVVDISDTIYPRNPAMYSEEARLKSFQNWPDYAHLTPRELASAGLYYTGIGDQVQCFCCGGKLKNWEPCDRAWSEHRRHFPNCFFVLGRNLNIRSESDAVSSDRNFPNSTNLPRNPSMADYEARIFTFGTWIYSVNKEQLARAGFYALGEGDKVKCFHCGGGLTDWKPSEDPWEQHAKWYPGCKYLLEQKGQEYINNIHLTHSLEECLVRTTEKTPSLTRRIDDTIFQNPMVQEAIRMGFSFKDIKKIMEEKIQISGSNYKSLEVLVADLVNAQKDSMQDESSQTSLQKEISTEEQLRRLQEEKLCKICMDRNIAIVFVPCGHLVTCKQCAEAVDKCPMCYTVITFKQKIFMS

Compound	z-score [1]	z-score [2]	z-score [3]	z-score [4]	z-score [5]	z-score [6]	z-score [7]	z-score [8]	z-score [9]	z-score [10]	z-score [11]	z-score [12]	z-score [13]	composite z-score [14]	z-score [15]	z-score [16]	z-score [17]	z-score [18]	z-score [19]	composite z-score [20]
COc1cccc([C@@H]2Oc3ccc(OC)cc3C(=O)[C@H]2O)c1	0.0549	0.856	-2.24	-2.89	-2.25	-2.31	-0.0174 (inactive)	1.04	-0.27	-0.214 (inactive)	0.115	-8.27 (active)	0.0409 (inactive)	-2.73 (inactive)	-0.364 (inactive)	-0.55 (inactive)	-1.47 (inactive)	-2.37 (inactive)	0.329	-0.0773
C=C(C)C(=O)OCC1CN2[C@@H](CC[C@@H](C)[C@@H]2c2ccc(Br)cc2)C(=O)O1 (stereo not given in full)	-0.0348	-0.518	-0.442	0.151	0.0247	0.684	-0.614 (inactive)	-0.863	0.169	0.789 (inactive)	0.679	-0.638 (inactive)	0.653 (inactive)	-0.134 (inactive)	-0.564 (inactive)	-0.18 (inactive)	0.0293 (inactive)	-1.59 (inactive)	0.759	-0.0899
Cc1ccc(S(=O)(=O)N[C@H]2COC(=O)CC=C[C@@H](C)COC(=O)CC=C[C@@H]2C)cc1	0.409	-0.203	0.0995	0.0438	0.219	0.247	-0.393 (inactive)	-0.0798	-0.197	0.258 (inactive)	-0.118	-0.603 (inactive)	0.186 (inactive)	-0.765 (inactive)	-0.319 (inactive)	0.313 (inactive)	0.0613 (inactive)	-0.0105 (inactive)	0.108	-0.239
COC(=O)[C@H]1[C@@H](O)[C@@]2(O)c3ccccc3O[C@@]2(c2ccccc2)[C@@H]1c1ccccc1	-0.895	-0.535	-2.85	-2.81	-3.1	-1.85	-0.144 (inactive)	-0.231	-0.341	-0.146 (inactive)	-0.314	0.358 (inactive)	-0.683 (inactive)	0.154 (inactive)	-0.175 (inactive)	0.653 (inactive)	-0.306 (inactive)	-0.446 (inactive)	-0.857	-0.173
C[C@@H]1NC(=O)[C@@H](C)COC(=O)[C@H](C)NC(=O)[C@@H](C)COC1=O	-0.838	1.19	0.1	-0.426	-0.604	0.503	0.42 (inactive)	0.0799	0.307	0.228 (inactive)	0.0907	-2.62 (inactive)	-0.325 (inactive)	-3.05 (inactive)	0.365 (inactive)	-1.09 (inactive)	-0.0144 (inactive)	-1.87 (inactive)	0.18	0.0714
CCC(=O)[C@@]1(O)C(=O)N2C(=C3C(=O)OCC[C@@H]31)N(Cc1ccccc1)C(C)=C(C(=O)OC)[C@H]2c1ccccc1	-0.0783	-1.09	0.237	-0.184	0.596	-0.255	-0.0375 (inactive)	-0.179	0.676	-0.342 (inactive)	-0.207	-0.235 (inactive)	0.327 (inactive)	-1.41 (inactive)	0.936 (inactive)	0.273 (inactive)	0.533 (inactive)	-0.247 (inactive)	-0.557	-0.175
COc1cccc([C@H]2Oc3ccc(OC)cc3C(=NOC(C)CN3CCCCc4nc(C)c(C)cc43)[C@@H]2O)c1 (stereo not given in full)	0.217	-0.527	0.0117	-1.02	-0.836	-0.108	-0.832 (inactive)	-0.00251	-0.144	-0.565 (inactive)	-0.621	-0.951 (inactive)	-1.16 (inactive)	-0.695 (inactive)	0.253 (inactive)	-0.0905 (inactive)	0.597 (inactive)	0.748 (inactive)	-1.16	-0.0525
CCOC(=O)[C@H](Cc1ccccc1)NC(=O)CCC1CC(OC(=O)NCCc2ccc(F)cc2)CC2(CCCC(COC(=O)NCCOC)O2)O1 (stereo not given in full)	-0.153	-0.41	-0.981	-3.38	-1.7	0.0204	0.872 (inactive)	-0.326	-1.48	0.042 (inactive)	-0.154	-0.664 (inactive)	-0.195 (inactive)	-1.47 (inactive)	0.487 (inactive)	0.128 (inactive)	1.21 (inactive)	0.195 (inactive)	0.673	-0.242
O=C1C[C@@H](O)[C@@H](O)[C@@H]2[C@@H]3C(=O)N(Cc4ccccc4)C(=O)[C@@H]3CC[C@@H]12	0.249	-0.118	0.208	0.0158	-0.499	-0.229	0.377 (inactive)	0.139	0.431	1.11 (inactive)	0.568	0.178 (inactive)	0.144 (inactive)	0.378 (inactive)	-0.425 (inactive)	0.0564 (inactive)	-0.7 (inactive)	-0.564 (inactive)	0.112	0.126
CC(C)=CCCC(C)=CCON=C1C[C@@H](O)[C@@H](O)[C@@H]2[C@@H]3C(=O)N(c4ccc(F)cc4F)C(=O)[C@@H]3CC[C@@H]12	-1.34	0.425	-0.354	-0.586	-1.47	0.208	-1.28 (inactive)	-0.163	-0.356	-0.179 (inactive)	0.387	-1.38 (inactive)	0.77 (inactive)	0.263 (inactive)	0.519 (inactive)	0.225 (inactive)	0.781 (inactive)	0.345 (inactive)	0.75	-0.336
COC(=O)CC=C[C@H](C)[C@@H](OCc1cccc(Br)c1)[C@@H](C)[C@H](OC)C1CCCCC1	0.836	0.128	1.21	-2.16	-0.474	0.918	0.831 (inactive)	0.00209	-0.324	0.0303 (inactive)	-0.363	-0.949 (inactive)	0.0742 (inactive)	-0.498 (inactive)	-1.16 (inactive)	0.161 (inactive)	0.474 (inactive)	-0.596 (inactive)	-0.171	-0.318
CCOC(=O)C1=NO[C@@]2(C=C(Br)C3(OCCCO3)[C@H]3O[C@H]32)C1	-0.433	0.672	0.0307	0.777	-0.468	0.448	0.139 (inactive)	-0.723	0.308	-0.542 (inactive)	-0.68	-0.303 (inactive)	-0.227 (inactive)	0.552 (inactive)	0.356 (inactive)	0.227 (inactive)	0.58 (inactive)	0.643 (inactive)	-0.249	0.0657
CCOC(=O)[C@H](Cc1ccccc1)NC(=O)CCC1CC(OC(=O)NCCc2ccc(F)cc2)CC2(CCCC(COC(=O)NCCCN3CCCC3=O)O2)O1 (stereo not given in full)	1.57	-0.0501	0.43	0.356	-0.335	0.668	-0.182 (inactive)	0.437	-1.09	-0.972 (inactive)	-0.0038	-0.196 (inactive)	0.374 (inactive)	-1.73 (inactive)	0.781 (inactive)	-1.25 (inactive)	-0.198 (inactive)	-0.926 (inactive)	0.898	-0.0622
O=C1[C@H]2[C@H]3[C@H](O)[C@H](O)CC(=NOCc4ccccc4)[C@@H]3CC[C@H]2C(=O)N1Cc1ccc2c(c1)OCO2	-0.152	-0.121	-0.937	0.266	-2.81	-0.335	0.17 (inactive)	-0.234	-0.0728	0.688 (inactive)	1.03	-0.419 (inactive)	0.0481 (inactive)	-0.0799 (inactive)	0.07 (inactive)	-0.0921 (inactive)	0.419 (inactive)	0.128 (inactive)	1.01	-0.0377
COc1ccc(COC(=O)NN=C2C[C@@H](O)[C@@H](O)[C@@H]3[C@@H]4C(=O)N(C5CCCCC5)C(=O)[C@@H]4CC[C@H]23)cc1	-0.574	-1.09	-0.543	-1.15	-0.733	-0.895	-1.69 (inactive)	0.249	-0.244	0.0299 (inactive)	-0.689	1.07 (inactive)	-1.15 (inactive)	0.608 (inactive)	1 (inactive)	0.335 (inactive)	-0.189 (inactive)	-0.582 (inactive)	-0.363	-0.267
COC(=O)[C@@H]1CC[C@H](C)[C@@H](c2ccc(C)cc2)N1C(=O)c1ccc(C=NO[C@H](C)c2cn([C@@H]3COC[C@H]3O)nn2)cc1	0.278	-1.16	-0.482	0.673	-0.486	-1.12	-0.579 (inactive)	-0.916	-0.985	0.339 (inactive)	-0.324	-0.225 (inactive)	-0.943 (inactive)	0.0465 (inactive)	0.289 (inactive)	1.17 (inactive)	0.879 (inactive)	0.246 (inactive)	-0.798	0.199
CC=CC1=C(CO)C(=O)[C@@H]2O[C@@H]2C1=O	-0.912	-1.18	-0.88	-3.5	-2.88	-1.86	-0.316 (inactive)	-1	-2.1	-0.315 (inactive)	-0.714	-1.37 (inactive)	-1.58 (inactive)	0.324 (inactive)	0.827 (inactive)	-1.22 (inactive)	0.246 (inactive)	0.537 (inactive)	-0.875	-0.0498
C=COC[C@@H]1CN2[C@@H](CC[C@@H](C)[C@@H]2c2ccc(Br)cc2)C(=O)O1	-0.0396	0.566	-0.388	-1.04	-0.731	-0.284	0.347 (inactive)	-0.795	-0.228	0.378 (inactive)	-0.32	-4.37 (inactive)	-0.345 (inactive)	-3.12 (inactive)	-1.01 (inactive)	-0.889 (inactive)	-1.03 (inactive)	-1.65 (inactive)	0.169	-0.0669
